Source: PubChem
In the library only some 2.8% were active in any assay of this set; here they are far more common.
KKLEB tox = counter-screen for CF NF-kB inhibitors: cytotoxicity | 360,000 compounds, 0.36% hits | AID 602141 | activity change (cytotoxicity), % at 5 µM | KKLEB CF airway cells viability, ATPlite luminescence, overnight; stronger effect = lower value; cells stimulated with P. aeruginosa culture filtrate;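 active means corrected activity change at or below -50% at 5 µM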
MITF TRPM1 inh = MITF TRPM1 promoter inhibition in SK-MEL-5 cells | 330,000 compounds, 0.83% hits | inhibition, % at 12.5 µM | SK-MEL-5 TRPM1 promoter luciferase, 24 h | AID 488899;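 active means mean inhibition across replicates of 60% or more, whatever share of single replicates reaches that level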
CF NFkB block = inhibitors of cystic fibrosis induced NF-kB; inhibition, % at 5 µM; 360,000 compounds, 0.86% hits; KKLEB NF-kB-GFP reporter, PAF-induced, GFP fluorescence overnight;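 active means at least 50% inhibition at 5 µM, scaled per plate between neutral and stimulator controls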;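 further: PAF is a Pseudomonas aeruginosa culture filtrate used as stimulus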
Shn3 inh set2 = reduces Shn3 3'UTR luciferase signal in osteoblasts. Clone20 osteoblast Shn3 3'UTR firefly luciferase, 24 h. inhibition, % at 12.5 µM. 360,000 compounds, 0.52% hits;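 active means mean inhibition of at least 75% with every replicate also reaching 75%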
Peg3 promoter = Peg3 promoter activity inhibition; HeLa PEG-Prom luciferase reporter, luminescence, overnight; inhibition, % at 20 µM; 360,000 compounds, 1.7% hits; AID 588405;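 active means inhibition of at least 50% at 20 µM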
HIF-2a block = inhibitors of HIF-2a; 786-0 RCC cells HIF-2a reporter, luciferase luminescence, overnight; inhibition, % at 18.8 µM; 360,000 compounds, 0.72% hits; AID 624352;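 active means inhibition of the luminescence signal of 40% or more relative to plate controls, in a single-dose primary screen at 18.75 µM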
Numbers stand for hits; n = inactive; x = not tested or not shown.

SMILES | KKLEB tox | MITF TRPM1 inh | CF NFkB block | Shn3 inh set2 | Peg3 promoter | HIF-2a block
CC1CCN(C(CC(=O)c2ccccc2)C(=O)c2ccccc2)CC1 (stereo not given) | n | n | n | n | 105 | n
N#CC(C#N)=C(C#N)c1ccc(Nc2ccccc2)cc1 | n | n | 53 | n | n | n
CN1CCN(c2ccc(S(C)(=O)=O)cc2[N+](=O)[O-])CC1 | n | n | n | n | n | n
Clc1ccc2c(c1)C(OC1CN3CCC1CC3)c1ccccc1CS2 (stereo not given) | n | n | n | n | 97 | n
CC12CCC(O)CC1CCC1C2CCC2(C)C(C3=CC(=O)OC3)C(O)CC12O (stereo not given) | n | n | 71.4 | n | 94.1 | n
COC(=O)C1=C(c2ccc(F)cc2OCc2ccccc2)C[C@@H]2CC[C@H]1N2C(=O)NC1Cc2ccccc2C1 | n | n | n | 87 | n | n
CCCNC(=O)N1[C@H]2CC[C@@H]1C(C(=O)OC)=C(c1ccc(OC)c(OC)c1)C2 | n | n | n | n | n | n
C1=CC(Cc2cncs2)c2ccccc21 (stereo not given) | n | n | n | n | n | n
O=c1[nH]c2ccccc2n1C1CCN(C(c2cccc3ccccc23)c2nnnn2-c2ccc3c(c2)OCCO3)CC1 (stereo not given) | -85.3 | x | 84.5 | n | 70.7 | n
COC(=O)c1ccc(NC(=O)CSc2nc3ccc(N4C(=O)C5C6C=CC(C6)C5C4=O)cc3s2)cc1 (stereo not given) | n | 62.3 | n | n | 104.9 | n
COC(=O)C1(F)C(=O)NC(=O)NC1O (stereo not given) | x | x | x | x | x | n
CC1Oc2cc3c(-c4c(O)cc(O)c5c(O)c6c(cc45)OC(C)C(C)C6=O)c(O)cc(O)c3c(O)c2C(=O)C1C (stereo not given) | -55.9 | 82.3 | 67.3 | 87.9 | 70.1 | n
O=c1c2ccccc2nc(CNc2ccccc2)n1-c1ccccc1 | n | n | n | x | n | n
CN1CCN(c2ccc([N+](=O)[O-])c3no[n+]([O-])c23)CC1 | -55.5 | 86.2 | 59.0 | 96.6 | 102.5 | 61.2
CS(=O)(=O)N1Cc2ccccc2-n2nncc2C1 | n | n | n | n | n | n
Cc1cccc(C)c1-n1nnnc1C(c1cccc2ccccc12)N1CCC(n2c(=O)[nH]c3ccccc32)CC1 (stereo not given) | n | x | n | n | n | n
CCNC(=O)[C@H]1O[C@@H](n2cnc3c(N)ncnc32)[C@H](O)[C@@H]1O | n | n | n | n | n | n
C[C@H]1C/C=C/[C@H]2[C@H](O)[C@H](C)[C@@](C)(O)[C@H]3[C@H](Cc4ccccc4)NC(=O)[C@]32[C@H](O)/C=C/[C@](C)(O)C1 | n | x | n | n | n | n
CC1([N+](=O)[O-])COP(=O)(NC2CC2)OC1 (stereo not given) | n | n | n | n | n | n
NC(=O)c1cn(C2OC(CO)C(O)C2O)c2ncnc(N)c12 (stereo not given) | -83.0 | 83.9 | 89.4 | n | 93.2 | 67.2
Cc1ccsc1/C=C1\C(=O)NC(=S)N(C)C1=O | n | 70 | n | n | 90 | n
CC(=O)OC(C)(C)/C=C/C(=O)[C@](C)(O)C1[C@H](O)C[C@@]2(C)C3CC=C4C(C[C@H](O)C(=O)C4(C)C)[C@]3(C)C(=O)C[C@]12C (stereo not given in full) | -89 | 91 | 84 | n | 104 | 72
COc1ccc(CN2Cc3cc(N4CCCCC4)ccc3-n3nncc3C2)cc1 | n | x | n | n | n | n
O=C1NC(=O)N(CCc2ccc(F)cc2)C(=O)/C1=C\C=C\c1ccccc1 | n | 90 | 89 | n | n | n
Cc1cccc(NP(C)(=O)c2nc3c(s2)CCCC3)c1 (stereo not given) | n | n | n | n | n | n
SMILES | KKLEB tox | MITF TRPM1 inh | CF NFkB block | Shn3 inh set2 | Peg3 promoter | HIF-2a block
CC12CC[C@H]3[C@@H](CCC4(O)C[C@H](O)CCC34/C=N/NC(=O)c3ccccc3[N+](=O)[O-])C1(O)CCC2C1=CC(=O)OC1 (stereo not given in full) | n | n | n | n | 66.7 | n
COc1ccc2c(c1)C13CCN4CC5=CCOC6CC(=O)N2C1C6C5CC43 (stereo not given) | n | x | n | n | n | n
C#C[C@]1(O)CC[C@H]2[C@@H]3CCC4=Cc5nc6nc7ccccc7n6cc5C[C@]4(C)[C@H]3CC[C@@]21C | n | n | n | n | 66 | n
COC1/C=C/C=C(\C)Cc2cc(O)c(Cl)c(c2)N(C)C(=O)CC(OC(=O)C(C)C)C2(C)OC2C(C)C2CC1(O)NC(=O)O2 (stereo not given) | n | n | 58.3 | n | n | n
C#CC1(O)CCC2C3CCC4=C/C(=N/OCC(=O)NCC(=O)NC(C(=O)O)C(C)C)CC[C@]4(C)C3CC[C@@]21C (stereo not given in full) | n | x | n | n | n | n
C=CCN1C(=O)/C(=C/c2ccc(Br)s2)C(=O)NC1=S | n | n | n | n | n | n
COc1ccc2c3c1O[C@H]1C(=O)CC[C@H]4[C@@H](C2)N(C)CC[C@]314 | n | n | n | n | n | n
C[n+]1c2ccccc2nc2ccc(NCCO)cc21 | n | n | n | n | n | n
O=[N+]([O-])c1ccc(N(CCO)CCO)c2c1no[n+]2[O-] | n | x | n | n | 98.7 | 50.6
CC(=O)OC1=CC[C@H]2[C@@H]3CC[C@H]4C[C@H](OC(C)=O)[C@@H](OC(C)=O)C[C@]4(C)[C@H]3CC[C@]12C | n | x | n | n | n | n
C=C1[C@@H](C)[C@H]2[C@H](Cc3ccccc3)NC(=O)[C@]23OC(=O)/C=C/[C@H](O)CCC[C@@H](C)C/C=C/[C@H]3[C@@H]1O | n | n | 81 | n | 64 | n
N#Cc1cn(C2OC(CO)C(O)C2O)c2ncnc(N)c12 (stereo not given) | n | n | 95.5 | n | 95.7 | n
CC12Nc3ccccc3C(=O)N1Cc1cnnn1-c1ccccc12 (stereo not given) | x | x | x | x | x | n
COc1cccc2c1O[C@H]1C(=O)CC[C@H]3CN(C)CCC231 (stereo not given in full) | n | n | n | 89.4 | n | n
O=C1C(=O)c2cccc3cccc1c23 | n | n | n | n | n | n
CN1C2CCC1C(COC(=O)c1ccccc1)C(O)C2 (stereo not given) | n | n | n | n | n | n
CCN(CC)c1ccc(CNCCc2ccccc2F)cc1 | n | n | n | n | n | n
